CF NFkB block – cystic fibrosis NF-kB activation inhibition. inhibition, % at 5 µM. actives 0.86% (n = 360,000). AID 588850. KKLEB NF-kB-GFP reporter, PAF-induced, GFP fluorescence overnight;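 active = at least 50% inhibition at 5 µM, scaled per plate between neutral and stimulator controls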;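 note: PAF is a Pseudomonas aeruginosa culture filtrate used as stimulus; plate controls were PAF-stimulated DMSO wells for no effect and unstimulated DMSO wells for full effect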
TWEAK-Fn14 inh – inhibitors of TWEAK-Fn14 interaction signaling | TWEAK-stimulated Fn14 reporter cells, luciferase luminescence, 8 h | inhibition, % at 10 µM | actives 2% (n = 360,000) | AID 1159606; in the data active = inhibition above about 50%
KKLEB tox – counter-screen for CF NF-kB inhibitors: cytotoxicity | KKLEB CF airway cells viability, ATPlite luminescence, overnight; hits give low values; cells stimulated with P. aeruginosa culture filtrate | activity change (cytotoxicity), % at 5 µM | actives 0.36% (n = 360,000) | AID 602141;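 active = corrected activity change at or below -50% at 5 µM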
HIF-2a block – blocks HIF-2a reporter activity; 786-0 RCC cells HIF-2a reporter, luciferase luminescence, overnight; inhibition, % at 18.8 µM; actives 0.72% (n = 360,000); AID 624352;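 active = inhibition of the luminescence signal of 40% or more relative to plate controls, in a single-dose primary screen at 18.75 µM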
LGR2 inh – blocks bursicon-induced cAMP signaling via Drosophila LGR2. HEK293 LGR2, CRE-luciferase, bursicon-stimulated, 4 h. inhibition, % at 9.99 µM. actives 0.35% (n = 380,000). AID 720647;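 active = drop in luminescence signal, shown as inhibition above about 50% in the replicate tests, limit read from the data, passing the limit was not always enough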;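 note: agonist challenge used bursicon conditioned medium at about half maximal strength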
iPSC survival up – increases survival of single human iPS cells. hiPSC single-cell survival, ATPlite luminescence; 100% = ROCK inhibitor wells, 0% = DMSO. survival enhancement, % at 20 µM. actives 0.044% (n = 360,000). AID 602274; in the data active = survival enhancement above about 18%;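 note: cells exposed to compounds for 16 hours before the ATP read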
* = called active by the depositor; ? = inconclusive; / = no result given. This is a sample that favours compounds with a hit; in the whole collection about 2.3% have one here.

SMILES | CF NFkB block | TWEAK-Fn14 inh | KKLEB tox | HIF-2a block | LGR2 inh | iPSC survival up
C=CCNC1=C(Cl)C(=O)c2ccccc2C1=O | 17.2 | 12.8 | -7.6 | -10.5 | -10.7 | -0.4
C[C@@H]1CN([C@H](C)CO)C(=O)Cc2cc(NC(=O)Nc3ccccc3)ccc2O[C@@H]1CN(C)CC1CC1 | / | / | / | / | 8.6 | /
CCCC(=O)Nc1cnc(NC(=O)c2cccc(F)c2)cc1C | -3.3 | 65.5* | 1.7 | -69.8 | / | -0.3
O=C(O)c1cccc(Nc2ncnc3ccc(Br)cc23)c1 | 0.2 | -6.1 | -7.4 | 0.7 | -9.6 | -0.1
N#CCCN(C(=O)Nc1ccc(Cl)cc1)c1ccccc1 | -5.2 | 85.8* | 6.5 | 9.7 | -4.9 | -1.6
CCOc1cc(CNCCCN2CCOCC2)cc(Br)c1OCc1ccccc1Cl | 35.0 | -32.3 | -54.9* | 13.1 | ? | -0.3
Cc1cccc(OCC(=O)O/N=C(\N)c2ccccn2)c1 | -4.4 | -22.9 | 1.1 | -211.2 | -19.7 | 2.9
C[C@H](CO)N1C[C@H](C)[C@H](CN(C)Cc2ccc(Cl)c(Cl)c2)Oc2ccc(NS(=O)(=O)c3ccccc3)cc2C1=O | / | / | / | / | -10.2 | /
O=C(Nc1nc(-c2cccs2)cs1)c1cccc(S(=O)(=O)N2CCCCCC2)c1 | 4.8 | 10.3 | 1.9 | -48.5 | / | 1.3
CCOC(=O)c1ccc(NC(=O)/C=C/c2cccs2)cc1 | -15.0 | -0.6 | 20.4 | -241.5 | -14.8 | -0.7
Cc1cccc(Nc2nc(N)c([N+](=O)[O-])c(N3CCCC(C)C3)n2)c1 (configuration not stated) | 41.7 | 64.1* | -17.6 | -14.3 | 4.4 | 6.4
CNc1nc(-c2ccc3c(c2)CCN3C(=O)CC(C)(C)C)c(C)s1 | 0.2 | -20.8 | 1.8 | -111.0 | -27.5 | 0.2
O=C(CSc1nnc(-c2cccnc2)s1)Nc1ccnc2ccccc12 | 26.9 | 60.8* | -12.6 | 18.0 | 9.1 | 0.4
COCCn1c(=NC(=O)c2ccc(S(=O)(=O)N3CCc4ccccc4C3)cc2)sc2cc(OC)ccc21 | 55.3* | -14.7 | -68.9* | 10.4 | -17.3 | -0.5
O=c1c2ccccc2cnn1-c1ccc(Br)cc1 | -26.5 | 35.1 | 9.7 | -173.7 | / | 10.8
CNC(=O)C[C@@H]1CC[C@@H]2[C@H](COc3ccc(NC(=O)C(C)C)cc3C(=O)N2C)O1 | / | / | / | / | 0.1 | /
CN(c1ccc(OCC(=O)Nc2nc3ccccc3s2)cc1)S(=O)(=O)c1ccccc1 | -8.2 | 40.6 | 7.3 | -3.8 | -14.0 | 0.8
CC(C)c1ccc(S(=O)(=O)c2cc3cc(Br)ccc3oc2=O)cc1 | 37.3 | 54.0* | -25.2 | 13.7 | -1.5 | -0.3
O=C(Nc1nc2ccccc2[nH]1)c1cccc(Cl)c1 | -5.6 | 25.7 | 5.2 | -232.3 | -9.4 | -0.6
CC1=C(CC(=O)c2ccc(Cl)cc2)C(=O)c2ccccc2C1=O | 64.9* | 72.2* | -31.4 | -144.4 | / | 0.8
CCOc1ccc2nc(NC(=O)CSc3nc4c(c(=O)n(C)c(=O)n4C)n3C(C)C)sc2c1 | 8.6 | 53.3* | 2.3 | -57.5 | -6.1 | 0.3
O=C(N[C@H]1CC[C@@H](CCNS(=O)(=O)c2ccc(F)cc2)O[C@@H]1CO)c1cccnc1 | / | / | / | / | 9.0 | /
O=C(Cc1ccccc1Cl)Nc1cccc(S(=O)(=O)N2CCOCC2)c1 | 7.3 | 90.4* | 1.9 | 20.8 | 7.2 | 2.5
COC(=O)C[C@H]1CC[C@@H]2[C@H](COc3ccc(NC(=O)Nc4cc(C)cc(C)c4)cc3C(=O)N2C)O1 | / | / | / | / | 3.5 | /
C[C@@H]1CCCCO[C@@H](CN(C)S(=O)(=O)c2ccc(Cl)cc2)[C@H](C)CN([C@H](C)CO)C(=O)c2cc(NC(=O)Nc3ccccc3)ccc2O1 | / | / | / | / | -2.9 | /
CC(C)Cc1ccc(-c2cc3nc(NCCc4ccc(S(N)(=O)=O)cc4)ccn3n2)cc1 | -10.4 | 54.4* | -5.0 | -320.5 | 16.9 | -3.2
CC(C)NC(=O)N(C)C[C@H]1Oc2ccc(NC(=O)Cn3cnnn3)cc2C(=O)N([C@@H](C)CO)C[C@H]1C | / | / | / | / | -11.5 | /
CO[C@@H]1CN(C)C(=O)c2ccc(NS(C)(=O)=O)cc2OC[C@@H](C)N(CCC(F)(F)F)C[C@H]1C | / | / | / | / | -3.3 | /

Assay outcomes deposited in PubChem by several laboratories.
